# Test results: PMC4336329 (PLoS ONE, 2015)
# In all, about 310,000 compounds went through this assay and about 14,000 (4.5%) showed an effect of 50% or more. The effect is printed as a negative number. The full list was thinned out, with strong results kept by preference.
# Target: human ether-à-go-go-related gene (hERG) potassium channel (human, UniProt Q12809)
# Experiment: primary screen, population patch clamp on CHO cells stably expressing hERG; higher = less effect of the substance
# 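Also: peak tail current of the secondary pulse compared with the same well before compound.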
# human ether-à-go-go-related gene (hERG) potassium channel, sequence (Q12809 whole entry, looked up): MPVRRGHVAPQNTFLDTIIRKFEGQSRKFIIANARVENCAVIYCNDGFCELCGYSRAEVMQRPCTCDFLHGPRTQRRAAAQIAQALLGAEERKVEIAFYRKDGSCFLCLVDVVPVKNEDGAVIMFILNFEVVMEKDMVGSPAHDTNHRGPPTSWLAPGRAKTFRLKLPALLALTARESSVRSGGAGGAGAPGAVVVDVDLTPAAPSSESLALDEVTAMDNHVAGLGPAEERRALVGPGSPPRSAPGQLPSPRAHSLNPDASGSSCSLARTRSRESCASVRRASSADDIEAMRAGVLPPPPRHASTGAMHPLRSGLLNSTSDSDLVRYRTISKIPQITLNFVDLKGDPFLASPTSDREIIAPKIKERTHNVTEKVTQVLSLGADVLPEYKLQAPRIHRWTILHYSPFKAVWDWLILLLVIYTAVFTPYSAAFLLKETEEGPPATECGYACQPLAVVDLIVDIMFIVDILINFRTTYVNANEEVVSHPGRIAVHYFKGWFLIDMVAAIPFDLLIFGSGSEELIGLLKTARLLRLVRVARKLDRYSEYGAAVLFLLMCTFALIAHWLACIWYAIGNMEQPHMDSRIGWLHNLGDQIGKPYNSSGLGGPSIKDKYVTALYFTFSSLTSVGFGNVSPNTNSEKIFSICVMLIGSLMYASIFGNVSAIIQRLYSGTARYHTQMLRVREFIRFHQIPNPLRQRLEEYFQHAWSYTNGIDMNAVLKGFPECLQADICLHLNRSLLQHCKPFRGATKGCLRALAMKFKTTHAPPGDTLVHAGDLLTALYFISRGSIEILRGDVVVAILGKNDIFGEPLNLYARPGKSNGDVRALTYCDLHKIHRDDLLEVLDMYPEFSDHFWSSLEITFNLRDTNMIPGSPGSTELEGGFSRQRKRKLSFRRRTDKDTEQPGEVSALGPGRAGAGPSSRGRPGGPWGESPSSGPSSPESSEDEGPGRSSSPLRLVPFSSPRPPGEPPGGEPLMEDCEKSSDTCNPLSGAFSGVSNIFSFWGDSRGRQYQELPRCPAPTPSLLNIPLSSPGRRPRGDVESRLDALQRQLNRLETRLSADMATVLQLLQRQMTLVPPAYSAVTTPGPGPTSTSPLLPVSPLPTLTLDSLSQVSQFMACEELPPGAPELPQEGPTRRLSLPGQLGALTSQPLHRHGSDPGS
row,SMILES,"hERG current change (%, negative = inhibition) at 10uM [%]"
1,COc1cc(CC(=O)OCC(=O)Nc2cc([N+](=O)[O-])ccc2F)cc(OC)c1OC,-38.9
2,O=C(CSc1nnnn1C1CCCCC1)Nc1cccc(NC(=O)c2ccco2)c1,-27.8
3,CN(CCn1ccnc1)Cc1cn(-c2ccccc2)nc1-c1ccc2c(c1)OCO2,-62.9
4,O=C(Cc1cccc(F)c1F)NC1CCCN(Cc2ccc(Cl)cc2)C1 (stereo not drawn),-21.7
5,CCCn1c(SCC(=O)Nc2sc(C)c(C)c2C#N)nnc1C(C)C,-9.76
6,O=C(CCC1CCCN(Cc2cccc(Cl)c2)C1)NCc1ccccc1F (stereo not drawn),-50.9
7,CCOC(=O)c1c(-c2cccs2)csc1NC(C)=O,-1.29
8,CC(C)(C)CC(=O)NCCc1csc(-c2ccccc2)n1,-7.63
9,O=C(NCc1ccccc1)c1ccc(C2SCC(=O)N2Cc2ccccc2)cc1 (stereo not drawn),-12.6
10,CCN(Cc1cc2cc(C)ccc2[nH]c1=O)C(=O)c1cccc([N+](=O)[O-])c1,-37.9
11,CCOC(=O)C1=C(C)Nc2ccccc2N=C1NC(=O)c1cccc(S(=O)(=O)NCc2ccccc2)c1,-19.4
12,C[C@]12CCC3C(CC[C@H]4CCCC[C@]34C)C1CC[C@@]2(O)CNCCO (stereo partly drawn),15.6
13,CCN1C(=O)CC(N2CCN(c3ccc(OC)cc3)CC2)C1=O (stereo not drawn),-9.88
14,O=C(c1ccc(=O)[nH]c1)N1CCN(S(=O)(=O)c2cc(C(F)(F)F)ccc2Cl)CC1,-13.4
15,CCCCCCN1C=CC(=C/C=C(\C#N)C(=O)OCC)C=C1,-4.32
16,Cc1ccc(-c2nnc(OCc3cccnc3)c3ccccc23)cc1,-75.7
17,CCn1ccnc1CN1CCCC(C(=O)c2cccc(C(F)(F)F)c2)C1 (stereo not drawn),-31.1
18,CC(C)OCCCNC(=O)CN1CCN(Cc2ccc(Cl)cc2)C1=O,11.6
19,COc1ccc2c(c1)c(CC(=O)Nc1cccc(S(N)(=O)=O)c1)c(C)n2C(=O)c1ccc(Cl)cc1,1.02
20,Clc1ccc(Cn2ncc3c(N4CCOCC4)ncnc32)cc1,-16.2
21,Oc1cccc(-n2nnnc2SCc2ccccc2F)c1,7.33

row,SMILES,"hERG current change (%, negative = inhibition) at 10uM [%]"
1,Cc1ccc(-c2ccc(=O)n(CC(=O)NCc3ccco3)n2)cc1,-10
2,CC(Nc1nc(N2CCCC2)nc2ccccc12)c1ccccc1 (stereo not drawn),-79.2
3,CC12CCC(=O)N1C(C(=O)Nc1cccc(S(=O)(=O)N3CCCCC3)c1)CS2 (stereo not drawn),-43.9
4,COc1ccc(CN(CC(=O)NCc2ccccc2)C(=O)CCC(=O)Nc2cc(C)ccn2)cc1,-17.2
5,COc1ccc(-c2nnc(SCC(=O)N3CCOCC3)o2)cc1,-1.92
6,CN1CCN(C(CNS(=O)(=O)c2ccc(Cl)cc2)c2cccnc2)CC1 (stereo not drawn),-55.6
7,CC(=O)Nc1c2c(nn1-c1ccccc1C)CS(=O)C2 (stereo not drawn),18.7
8,O=C(CC(c1ccccc1)c1cc(Cl)ccc1O)N1CCCC1 (stereo not drawn),-17.5
9,N#Cc1c(-c2ccco2)cc(C2CC2)nc1SCC(=O)c1ccccc1,17.4
10,Nc1nc(CN2CCCCCC2)nc(Nc2ccccc2)n1,-61.4
11,O=C(O)c1cccc(N2C(=O)c3ccc(Oc4ccc(Cl)cc4)cc3C2=O)c1,12.8
12,Cc1cc(-c2nnc(SCC(=O)Nc3ccccc3F)n2N)n[nH]1,13.8
13,Cc1cc(C)c2c3c(oc2n1)C(=O)N(c1cccc(Cl)c1)CC(=O)N3,1.82
14,COc1ccccc1N/C(N)=N/c1nc(C)cc(C)n1,-32.9
15,O=C(NCc1ccncc1)c1ccccc1Nc1ccc(SC(F)F)cc1,-63.9
16,O=C(Nc1ccc2ccccc2c1)c1ccccc1O,24.6
17,CCCN(CCC)CCNC(=O)c1cc2c(C)nc3ccccc3c2o1,-29.7
18,COc1ccc(/C=C/C(=O)NCc2cn(C)nc2C)cc1COc1ccc(Br)cc1,7.33
19,COc1ccc2c(c1)c(=O)oc1c(C)c(OCc3cc(C(=O)O)oc3C)ccc12,22.5
20,OC(COc1ccc2cc(Br)ccc2c1)CN1CCCC1 (stereo not drawn),-70.2
21,O=C(Nc1nc2ccccc2n1CCN1CCCCC1)c1ccc(Cl)cc1,-13.2

row,SMILES,"hERG current change (%, negative = inhibition) at 10uM [%]"
1,O=C(CNC(=O)c1ccccc1Cl)OCC(=O)N1CCc2ccccc21,-10.5
2,CCN(CC(=O)Nc1ccc2c(c1)OCCO2)S(=O)(=O)c1cccs1,-4.54
3,COc1cccc(OCCNS(=O)(=O)c2cccc([N+](=O)[O-])c2)c1,-8.19
4,Cc1cccc(NC(=S)N(CCc2ccncc2)C(C)C)c1C,-8.61
5,O=C(NCCN1CCOCC1)c1cccc(S(=O)(=O)Nc2ccc(Br)cc2)c1,-20.4
6,CCCCC[C@H]1CN(Cc2ccccc2)C(=O)[C@@H]1CC(=O)NCc1ccccc1,-65.8
7,O=C(c1cc(=O)[nH]c2ccccc12)N1CCN(c2cccc(C(F)(F)F)c2)CC1,-27.1
8,Cc1ccc(S(=O)(=O)CCC(=O)OCC(=O)NCc2ccc(Cl)cc2)cc1,36.8
9,O=C(O)COc1ccccc1/C=N/NC(=O)CN1CCN(Cc2ccccc2Cl)CC1,-0.129
10,O=C1[C@H]2[C@H](C=CC[C@H]2C(=O)N2CCOCC2)CCN1Cc1ccc(Cl)c(Cl)c1,-3.89
11,CCN(CC)CCNC(=O)c1cc2cc(Br)ccc2s1,-61.1
12,CC1(C)Cc2nc3scc(NC(=O)c4ccccc4)c3cc2CO1,-0.679
13,O=C(NCCc1c[nH]c2ccccc12)c1c(Cl)nc2sccn12,15.4
14,O=C(NC1CCCCC1)C(c1ccc2ncccc2c1)N(Cc1ccc2c(c1)OCO2)C(=O)c1cccs1 (stereo not drawn),-37.1
15,Cc1cc(C)c2oc(-c3ccc(C)c(NC(=S)NC(=O)/C=C/c4ccco4)c3)nc2c1,11.2
16,CCN(c1ccccc1)S(=O)(=O)c1ccc2ccccc2c1,-3.29
17,C=CCn1c(COc2cccc3ccc(C)nc23)nnc1SCC(=O)OC,-0.175
18,COc1ccc(Cl)cc1NC(=O)CSc1nnc(COc2ccccc2)n1C,-57.3
19,O=C(NCC1CCCN(Cc2ccc3c(c2)OCCO3)C1)c1ccc2c(c1)OCO2 (stereo not drawn),-18.8
20,Cc1ccccc1NC(=O)CN(C)S(=O)(=O)c1ccc(-c2ccc(=O)[nH]n2)s1,-78.6
21,Cc1cccc(NC(=S)NCCc2c[nH]c3ccccc23)c1,-4.25
